According to PubChem BioAssay AID1347416 (National Center for Advancing Translational Sciences (NCATS), 2020):
Hit rate of the full screen: of about 4,100 compounds, about 1,600 (39%) were called active. Roughly 25% stayed inconclusive and do not appear here. The call rests on the fitted dose curve; in most records, active means well fitted inhibition curve with a large enough effect; inconclusive means small, poorly fitted or top-dose-only effect; inactive means no such curve, though single readings can be large or run the other way. Some of the results follow.

Assay: qHTS Validation assay for Inhibitors of Plasmodium falciparum Dd2 growth in vitro; further: nearly all actives have a fitted effect of over 70% in size
Settings: P. falciparum Dd2 in RBCs, SYBR Green growth, 72 h; series mostly up to 28.7 µM; activity change, negative = inhibition: at the top concentration
Text: Malaria, a parasitic disease spread to humans through the bite of a Plasmodium infected Anopheles mosquito, continues to be a global health burden affecting millions of people, with an estimated 228 million cases and 405,000 deaths in 2018. Concerns about safety and limitations of current antimalarial treatments strongly emphasize the need to develop new therapeutic options. The scarce number of chemotypes and validated drug targets with efficacy against the liver stage, have hindered development of new antimalarials. To address this, a chemoprophylactic drug discovery effort was conducted through a combined phenotypic high-throughput asexual blood stage and liver stage screen, providing a robust foundation to identify liver-stage active lead chemotypes. Compounds were initially screened against Plasmodium falciparum Dd2 strain parasites using a in vitro SYBRGreen-1 based 72 hr proliferation assay to identify novel chemotypes to advance to liver stage assays. NIH/NCATS Early Translation Branch Assay Submitter (PI): Anton Simeonov Ph.D.
[…] Assay Protocol: PROTOCOL TABLE (as described by Inglese et al., 2007) SEQUENCE No. (e.g., 1, 2, 3, etc.); PARAMETER (e.g., Cells, Incubation, Reagent, etc.); VALUE; DESCRIPTION SEQUENCE, Parameter, Description 1; Reagent; 3 uL complete malaria growth medium, 1536 TC treated Black clear bottom plate 2; Controls; 23 nL positive control artesunate (300 nM final) to column 1; Neutral control DMSO to columns 2-4 3; Compound; 23 nL of compounds in dose response concentration (29 uM to 0.5 nM final) 4; Reagent; 5 uL malaria infected red blood cells (2.5% hematocrit final, 0.3% parasitemia 5; Time; 72 hours at 37C (5% O2, 5% CO2, 90% N2; 95% Rh) 6; Reagent; 2 uL lysis buffer/SYBRGreen-1, 25 sec shake immediately following dispense 7; Time; ~16 hours at 37C (5% O2, 5% CO2, 90% N2; 95% Rh) 8; Detector; EnVision (PerkinElmer) bottom read at 485/14nm excitation and 535/25 nm emission NOTES (numbers refer to sequence above): 1; Complete Malaria Growth Media: 1X RPMI-1640 w/L-glutamine, 5.5g/L Albumax II, 367 uM Hypoxanthine, 25 mM HEPES, 0.25% Sodium Bicarbonate, 35 uM Gentamicin sulfate 2; Controls were added using the Kalypsis Pintool (Wako USA) equipped with 1536 pinhead 3; Compounds were added in a 7-point, titration with a high final concentration of 29 uM by Pintool from seven inter-plate titrations of library plates and two DMSO control plates at the beginning and end (see Yasgar et al., 2008). 4; Red blood cells infected with Plasmodium falciparum Dd2 parasites were used. 6; Lysis buffer: 20 mM Tris-HCl, 10 mM EDTA, 0.16% Saponin, 1.6% Triton-X, 10X SYBR Green. REFERENCE: Inglese J, Shamu CE, Guy RK. 2007. Reporting data from high-throughput screening of small-molecule libraries. Nat Chem Biol. doi:10.1038/nchembio0807-438 Yasgar A, Shinn P, Jadhav A, Auld D, Michael S, Zheng W, Austin CP, Inglese J, Simeonov A. 2008. Compound Management for Quantitative High-Throughput Screening. J Lab Autom 13:79-89. doi:10.1016/j.jala.2007.12.004
On the % scale 0 is the no-effect control and ±100 the full control effect; potency means the concentration at half of the fitted maximal effect.

Compound | activity change, negative = inhibition | Potency
Cc1ccc(NC(=O)N(Cc2ccc3c(c2)OCO3)Cc2cc3cc4c(cc3[nH]c2=O)OCCO4)cc1 | – | 6.68 µM (active)
Cc1noc(C)c1CSc1nc2sc3c(c2c(=O)n1C)CCCC3 | – | 8.41 µM (active)
Cn1nnnc1SCCCNCc1cccc(OCc2ccccc2)c1 | – | 9.44 µM (active)
CCc1nc2ccc(C(=O)NCc3ccccc3C)cc2nc1CC | 6.91% (inactive) | –
COCC(=O)N1CCc2nc(-c3ccccc3)nc(-c3ccc(Cl)cc3)c2C1 | 0% (inactive) | –
Cc1cc(=O)n(CC(=O)Nc2ccccc2F)c(N2CCc3ccccc3C2)n1 | -14.7% (inactive) | –
CCCCN1C(=O)c2[nH]nc(-c3ccccc3O)c2C1c1ccc(OCc2ccccc2)cc1 (stereo not given) | – | 5.96 µM (active)
CC(C)c1noc(-c2cn(C3CCN(C(=O)COc4ccccc4)CC3)nn2)n1 | 22.5% (inactive) | –
CCn1ccc2sc(C)c(C(=O)N3CCN(c4ccc(F)cc4)CC3)c2c1=O | -25.7% (inactive) | –
COc1ccc2nc(C[C@@H]3C[C@@H](C(C)C)[C@H](CNCc4ccccc4OC)C=C3C)[nH]c2c1 | – | 9.44 µM (active)
CCN(c1ccccc1)S(=O)(=O)c1ccc(NC(=O)c2cc(=O)c3cc(C)ccc3o2)cc1 | 44% (inactive) | –
CN(CC1(C)CCOCC1)C(=O)c1ccoc1 | 15.7% (inactive) | –
COc1ccccc1NC(=O)N1CC(=O)Nc2sc3c(c2C1c1ccccc1)CCCC3 (stereo not given) | – | 15 µM (active)
COc1ccc(-c2cc3c(=O)n(CCNC(=O)c4ccc(C)c(F)c4)ccn3n2)cc1 | -1.49% (inactive) | –
O=c1cc(Nc2ccc3c(c2)OCCO3)[nH]c(=O)n1C1CCCCC1 | -0.988% (inactive) | –
O=C(Cn1cc(C(=O)c2ccncc2)c(=O)c2cc(F)ccc21)Nc1ccc(Cl)cc1 | 5.87% (inactive) | –
O=C(Nc1ccccc1OCc1cc(=O)n2ccccc2n1)Nc1ccccc1C(F)(F)F | 64.6% (inactive) | –
COc1ccccc1C(=O)N1CCCN(c2nnc3cccc(C)n23)CC1 | 9.24% (inactive) | –
CN(C(=O)CSc1nc2ccc(NC(=O)CCc3ccccc3)cc2s1)c1ccccc1 | – | 13.3 µM (active)
Cc1ccc(Cn2c(C3CCN(C(=O)c4ccc(C(F)(F)F)cc4)CC3)n[nH]c2=O)cc1 | -20.9% (inactive) | –

Compound | activity change, negative = inhibition | Potency
Cc1noc(-c2cn(C3CCN(C(=O)Cc4ccc(OC(F)(F)F)cc4)CC3)nn2)n1 | -9.53% (inactive) | –
CN(C)Cc1cc(C[C@@H]2C[C@H](NCc3ccccc3O)C2(C)C)no1 | – | 17.2 µM (active)
OC(COc1ccccc1CNCCc1ccccc1)CN1CCSCC1 (stereo not given) | – | 2.11 µM (active)
CC(C)CNC(=O)c1nc(-c2ccc(Cl)cc2)c2cnccn12 | – | 8.63 µM (active)
CCCCNC(=O)c1cccc2c1CCN2S(=O)(=O)c1cccc(C)c1 | -16.4% (inactive) | –
COc1ccc(C)cc1NCc1cc(=O)oc2cc(-c3ccccc3)c(O)cc12 | – | 5.31 µM (active)
Cc1ccc(NC2=C(c3ccc(C(F)(F)F)cc3)C(=O)c3ccccc32)cc1F | – | 1.88 µM (active)
CCn1cc(-c2ccncc2)cc1C(=O)NCc1cccc(OC)c1 | -24.5% (inactive) | –
Cc1cc(C)c2oc(=O)cc(CN3CCCCC3)c2c1 | – | 13.3 µM (active)
Cc1ccc(CN2CCOC[C@H]2c2ncc(C(C)(C)C)[nH]2)cc1 | – | 13.7 µM (active)
COc1ccccc1CNS(=O)(=O)c1ccc2c(c1)CC(=O)N2C | -10.4% (inactive) | –
N#Cc1ccc(C23CC4CC(CC(C4)C2)C3)[nH]c1=O | 23.7% (inactive) | –
COC(=O)[C@H](Cc1ccc(OC)cc1)NC(=O)[C@H]1CN(C(=O)c2ccc(N(C)C)cc2)CCN1C(=O)C1CCCCC1 | – | 0.668 µM (active)
CC(C)(C)c1ccc(C(=O)Nc2ccc(-c3nc4cc(Cl)ccc4o3)cc2)cc1 | 9.61% (inactive) | –
CCOc1cccc(/C=N/Nc2nc(N3CCCC3)nc(N3CCCC3)n2)c1O | -13.7% (inactive) | –
O=C(Cn1cc(-c2nnnn2-c2ccc(Cl)cc2)c(=O)c2ccccc21)c1ccccc1 | 10% (inactive) | –
Cc1nn2c3c(cnc2c1-c1ccccc1)C(=O)CC(c1ccco1)C3 (stereo not given) | – | 9.44 µM (active)
CN(C)CC(CCC(CN(C)C)C(O)(c1ccccc1)c1ccccc1)C(O)(c1ccccc1)c1ccccc1 (stereo not given) | – | 2.11 µM (active)
O=C(NC1CC1)C1COC2(CCN(C(=O)c3ccc(F)cc3)CC2)N1C(=O)c1cccc(F)c1 (stereo not given) | -4.58% (inactive) | –
Cc1nn(C)c(C)c1CCC(=O)N1CCC(Cc2noc(-c3ccc(F)cc3)n2)C1 (stereo not given) | 0.419% (inactive) | –

Compound | activity change, negative = inhibition | Potency
COc1ccc(-c2nc(Cn3c(SCc4ccccc4F)nc4ccncc43)c(C)o2)cc1OC | – | 8.41 µM (active)
COc1ccc(NC(=O)c2ccc(-c3nnc4ccc(NC(=O)C5CC5)cn34)cc2)cc1 | – | 2.66 µM (active)
CCc1c(C)[nH]c2ccccc2c1=O | – | 10.6 µM (active)
COc1ccc(S(=O)(=O)N2CCN(C(=S)NC3CCCCC3)CC2)cc1 | – | 6.68 µM (active)
CCOc1cccc(C2Nc3ccccc3-c3cc(C)nn32)c1O (stereo not given) | -12% (inactive) | –
O=C(Nc1ccc([N+](=O)[O-])cc1)Nc1ccc(OC(F)F)c(Cl)c1 | – | 2.66 µM (active)
COc1ccc(NC(=O)c2cccc3c2CCN3C(=O)Nc2ccc(F)cc2)c(C)c1 | -18.7% (inactive) | –
COc1ccc(CN2CCCC3(CNc4ccccc4[S+](=O)([O-])N3)C2)cc1 (stereo not given) | -16.7% (inactive) | –
CSc1nnc2c3c4c(sc3c(=O)n(-c3ccccc3)n12)CC(C)(C)OC4 | 1.3% (inactive) | –
CN(Cc1cccn1C)S(C)(=O)=O | 30.2% [at 57.5 µM] (inactive) | –
O=S(=O)(c1ccc(F)cc1)N1CCN(C(=S)NCC2CCCO2)CC1 (stereo not given) | – | 6.68 µM (active)
CCCS(=O)(=O)N1C[C@@H](COC)[C@H](c2nc(C)no2)C1 | 0% (inactive) | –
O=C(Nc1ccc(C2=NCCN2)cc1)c1ccc(C(=O)Nc2ccc(C3=NCCN3)cc2)c(Cl)c1 | – | 0.473 µM (active)
Cc1nc(-c2c3n(c(=O)n(Cc4ccc(OC(F)(F)F)cc4)c2=O)CCCCC3)no1 | -10.2% (inactive) | –
COc1ccccc1CN1CCn2c(nn(-c3ccc([N+](=O)[O-])cc3)c2=O)C1 | – | 5.96 µM (active)
COCC(=O)NC[C@H]1CCN(Cc2ccc(Cl)cc2)C[C@H]1N(C)C | 13.5% (inactive) | –
CCCNC(=O)N1CCCCCNC(=O)CC1c1ccccc1 (stereo not given) | 3.59% (inactive) | –
Cc1ccsc1CN1CCCN(S(=O)(=O)c2ccccc2)CCC(=O)NCC1 | -23.3% (inactive) | –
CCOC(=O)COn1c(-n2nc(C)cc2C)nc2ccccc2c1=O | – | 9.44 µM (active)
O=C(NCCCn1cccn1)C1Cn2cccc2C(=O)N1Cc1ccccc1 (stereo not given) | 2.79% (inactive) | –
